Hit rate of the full screen: of about 2,400 compounds, about 2,200 (92%) were called active.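 Rule for the calls: active = mean inhibition over triplicate runs exceeds the cutoff derived for the earlier primary screen (cut at about 25% in these data); inactive = the rest.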 The set was probably picked from earlier hits. Some of the results follow.
The molecules below were run against Platelet-activating factor acetylhydrolase IB subunit alpha2 (Homo sapiens) (UniProt P68402) (assay: PAFAH1B2 inhibitors, confirmation, biochemical, fluorescence polarization, FP-rhodamine probe, triplicate (AID 493034;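 note: 0% = enzyme with DMSO and 100% = wells lacking PAFAH1B2 protein; inhibitors lower polarization by leaving the probe unbound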)). Conditions: recombinant PAFAH1B2, FP-rhodamine probe fluorescence polarization; at 3.39 µM; stronger effect = higher value.
Sequence of Platelet-activating factor acetylhydrolase IB subunit alpha2 (Homo sapiens) (P68402 whole entry, looked up): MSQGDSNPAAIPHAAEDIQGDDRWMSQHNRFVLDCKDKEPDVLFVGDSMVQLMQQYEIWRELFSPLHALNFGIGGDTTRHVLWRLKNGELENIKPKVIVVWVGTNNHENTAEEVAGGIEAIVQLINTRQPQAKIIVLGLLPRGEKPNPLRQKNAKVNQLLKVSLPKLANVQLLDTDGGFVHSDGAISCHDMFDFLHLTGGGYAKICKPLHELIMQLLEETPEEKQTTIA
In the case of `O=C(/C=C/c1ccc(O)c(O)c1)OCCc1ccccc1`, the inhibition is reported as 19.7% (inactive).
For `CC1(C)Cc2ccccc2C2=C(C(=O)N3CCCCCC3)C(=O)C(=O)N21`, the inhibition was 64.2% (active).
For `O=c1[nH]c(CN2CCN(c3ccc([N+](=O)[O-])cc3)CC2)nc2ccsc12`, the inhibition was 31.1% (active).
With `CNC(=S)N(Cc1ccc(OC)cc1)C1CC(=O)N(c2ccc(Cl)cc2)C1=O` (configuration not stated) the inhibition was 23.9% (inactive).
`Cc1ccc(N2C(=O)CC(Sc3nc4ccccc4o3)C2=O)cc1Cl` (configuration not stated) was tested, and the inhibition was 20.1% (inactive).
In the case of `CCOc1cc(/C=C(/C#N)c2ccc(F)cc2)ccc1OCc1ccc(C(=O)O)o1`, the inhibition is reported as 4.35% (inactive).
For `COc1cc(C(c2c(C(=O)O)[nH]c3ccccc23)c2c(C(=O)O)[nH]c3ccccc23)ccc1OCc1ccccc1`, the inhibition was 37.9% (active).
For `O=C(NCc1cccnc1)C(=O)Nc1nc(C23CC4CC(CC(C4)C2)C3)cs1`, the inhibition was 23.7% (inactive).
With `N=c1c(S(=O)(=O)c2ccc(Br)cc2)cc2c(=O)n3ccccc3nc2n1CCN1CCOCC1` the inhibition was 22.9% (inactive).
With `C[C@H](CO)N1C[C@H](C)[C@@H](CN(C)C(=O)Nc2ccccc2)Oc2c(NC(=O)Nc3ccc(C(F)(F)F)cc3)cccc2C1=O` the inhibition was 23.4% (inactive).
For `CCNC(=S)NNC(=O)c1cc(-c2cccc(C)c2)nc2ccccc12`, the inhibition was 14.3% (inactive).
With `O=C(COC(=O)CCSc1ccccc1)Nc1cc(F)ccc1F` the inhibition was 10.5% (inactive).
For `CCCCOc1ccc(CNC(=O)NS(=O)(=O)c2ccc(OCC(C)C)cc2)cc1`, the inhibition was 57.7% (active).
`O=C(C[C@H]1C/C=C\C[C@@H](Cc2ccc(F)cc2)C(=O)OC[C@H]2CCCN2C1=O)N[C@@H](CO)Cc1ccccc1` was tested, and the inhibition was 35.2% (active).
For `CC(C)(C)c1ccc(C2=CC(c3ccccc3F)n3ncnc3N2)cc1` (configuration not stated), the inhibition was 15.1% (inactive).
For `COc1ccc(S(=O)(=O)N2CCN(C(=O)[C@@H]3CCC(=O)N3C3OC(=O)c4ccccc43)CC2)cc1` (some centres not stated), the inhibition was 22.4% (inactive).
In the case of `Nc1scc(-c2ccncc2)c1Cl`, the inhibition is reported as 91.5% (active).
With `N#Cc1c(NC(=O)Cn2c(=O)oc3ccccc32)oc(-c2ccccc2)c1-c1ccccc1` the inhibition was 45% (active).
`O=C(O)CCCN1C(=O)C2C3CC(C2C1=O)C1C(c2ccccc2)c2sc(=O)[nH]c2SC31` (configuration not stated) was tested, and the inhibition was 74% (active).
`CC(CC(=O)NCCc1ccc(Cl)cc1)S(=O)(=O)c1ccc2c(c1)NC(=O)CO2` (configuration not stated) was tested, and the inhibition was 22.4% (inactive).
`O=C(c1cc([N+](=O)[O-])ccc1N1CCN(S(=O)(=O)c2ccc(Cl)c(Cl)c2)CC1)N1CCOCC1` was tested, and the inhibition was 27.3% (active).
In the case of `CCCCNC(=O)Oc1ccc(C(=O)N2c3ccccc3NC(=O)C2C)cc1` (configuration not stated), the inhibition is reported as 41.2% (active).
In the case of `O=S(=O)(NCc1ccc(Cl)cc1)c1ccc(Cl)nc1`, the inhibition is reported as 22.4% (inactive).
For `CCOC(=O)CSc1nnc(NC(=O)CN2CCN(C=O)CC2)s1`, the inhibition was 3.79% (inactive).
With `CCCCCCCCN1[C@@H](CC(=O)O)c2ccc(C(F)(F)F)cc2S1(=O)=O` the inhibition was 21.7% (inactive).
For `Cc1ccc(S(=O)(=O)N/N=C/c2cccn2-c2ccc(Cl)cc2)cc1`, the inhibition was 45% (active).
`CCOc1ccc(OCCSc2nc3ccccc3c(=O)[nH]2)cc1` was tested, and the inhibition was 3.03% (inactive).

— PubChem BioAssay AID493034 (The Scripps Research Institute Molecular Screening Center, 2011)
